The list is not random: actives were taken first. Their share in the collection is about 2%.
CF NFkB inh = inhibitors of PAF-induced NF-kB signaling, primary screen, cell-based, GFP fluorescence, uHTS; inhibition, % at 5 µM; AID 588850, 2011; KKLEB NF-kB-GFP reporter, GFP fluorescence overnight; 360,000 tested, 0.86% active;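 active = at least 50% inhibition at 5 µM, scaled per plate between neutral and stimulator controls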;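 also: PAF is a Pseudomonas aeruginosa culture filtrate used as stimulus; plate controls were PAF-stimulated DMSO wells for no effect and unstimulated DMSO wells for full effect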
EWS-Fli inh = EWS/Fli-driven NR0B1 reporter inhibitors, primary screen, A673 cells, NR0B1 luciferase, luminescence, MLPCN library. inhibition, % at 12.6 µM. 350,000 tested, 0.67% active. AID 651661, 2012. viability-normalised;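 active = mean inhibition of at least 50% after viability correction, with every replicate also passing that limit; inconclusive = mean reaches 50% but only one of two replicates passes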;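 also: firefly luciferase signal divided by Alamar Blue viability fluorescence both relative to DMSO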
LGR2 antag = inhibitors of bursicon-induced LGR2 CRE-luciferase signal, primary screen, cell-based, HEK293, CRE-luciferase reporter, bursicon stimulation; Drosophila bursicon receptor LGR2 (rickets); bursicon-stimulated, 4 h; inhibition, % at 9.99 µM; 380,000 tested, 0.35% active; AID 720647, 2013;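 active = drop in luminescence signal, shown as inhibition above about 50% in the replicate tests, limit read from the data, passing the limit was not always enough; inconclusive = probably only some replicates passing the limit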;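 also: agonist challenge used bursicon conditioned medium at about half maximal strength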
Shn3 3UTR inh = reduction of Shn3 3'UTR firefly luciferase signal, primary screen, Schnurri-3 inhibitor project, cell-based, Clone20 osteoblasts, set 2. Clone20 osteoblast Shn3 3'UTR firefly luciferase, 24 h. inhibition, % at 12.5 µM. 360,000 tested, 0.52% active. AID 588674, 2011;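 active = mean inhibition of at least 75% with every replicate also reaching 75%; inconclusive = mean inhibition at least 75% but some replicate below; inactive = mean inhibition below 75%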;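 also: 0% = median of neutral control wells and 100% = pilot-screen positive control compound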
KKLEB tox = cytotoxicity in KKLEB CF airway cells, primary screen, cytotoxicity control for CF NF-kB inhibitor project, cell-based, uHTS, fluorescence assay plates; KKLEB CF airway cells viability, ATPlite luminescence, overnight; stronger effect = lower value; cells stimulated with P. aeruginosa culture filtrate; activity change (cytotoxicity), % at 5 µM; 360,000 tested, 0.36% active;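 active = corrected activity change at or below -50% at 5 µM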
PAX8 inh HTS = inhibitors of PAX8-driven TPO luciferase reporter, primary screen, RMG-I cells, single concentration. SteadyGlo, 24 h. inhibition, % at 12.6 µM. 360,000 tested, 1.2% active. AID 652154, 2013;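 active = mean replicate inhibition at least 60% with every replicate also reaching 60%; inconclusive = only one of the two criteria is met; inactive = mean below 60% and not all replicates reaching 60%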;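 also: luciferase light reporting Pax8 driven TPO promoter activity; plate controls were median of neutral control wells for no effect and mitoxantrone controls for full effect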
An asterisk follows results filed as active; u = inconclusive; x = not tested or not shown.

SMILES	CF NFkB inh	EWS-Fli inh	LGR2 antag	Shn3 3UTR inh	KKLEB tox	PAX8 inh HTS
O=C(Nc1ccc(F)cc1)Nc1nnc(-c2ccncc2)s1	85*	x	10	-6	-48	x
COc1ccc(CNC(=O)C[C@@H]2C=C[C@@H](NC(=O)c3cccc(F)c3)[C@@H](CO)O2)cc1	x	2	15	x	x	-10
O=C(Nc1ccc(S(=O)(=O)NC2=NCCCCC2)cc1)c1ccc([N+](=O)[O-])s1	39	59*	16	11	-1	95*
O=C1C=C(NCCc2cc(Br)c(O)c(Br)c2)C(=O)c2ncccc21	76*	19	74*	94*	-33	101*
COc1cc2c(c(OC)c1OC)-c1ccc(N(C)CC(OC)OC)c(=O)cc1[C@@H](NC(C)=O)CC2	42	60*	-12	-30	-10	99*
O=C1Nc2ccccc2/C1=C\C(=O)c1ccccc1	17	38	10	65	-14	27
C[C@@H]1CN([C@H](C)CO)C(=O)CCCn2cc(nn2)CO[C@H]1CN(C)Cc1cccc(C(=O)O)c1	x	1	8	x	x	7
Cc1noc(C)c1NC(=O)Nc1cccc2c1O[C@H](CN(C)CC1CCCCC1)[C@H](C)CN([C@H](C)CO)C2=O	x	15	-12	x	x	-14
O=C1/C(=C\c2ccco2)SC(=S)N1c1ccc(O)cc1	-12	-1	5	8	2	91*
CC(C)NC(=O)Nc1ccc2c(c1)C(=O)N([C@@H](C)CO)C[C@@H](C)[C@@H](CN(C)C(=O)c1ccccc1)OCCCC[C@@H](C)O2	x	-2	14	x	x	-1
COCCN(C(=O)COC(=O)/C=C/c1cccc(OC)c1)c1c(N)n(CC(C)C)c(=O)[nH]c1=O	7	-2	8	-10	-5	67*
C[C@@H]1CN([C@H](C)CO)C(=O)c2cc(C#Cc3ccccn3)cnc2O[C@H]1CN(C)CC1CCCC1	x	4	-2	x	x	4
O=C(Nc1nc2ccccc2[nH]1)c1ccc([N+](=O)[O-])cc1	-8	-49	-66	-43	-29	-151
CCCN(C)C[C@H]1OCCCC[C@H](C)Oc2ccc(NC(=O)NC3CCCCC3)cc2C(=O)N([C@@H](C)CO)C[C@H]1C	x	2	2	x	x	11
COc1cccc(-c2ccc([C@@H]3[C@@H](CO)N(C(=O)C4CC4)C34CN(C(C)=O)C4)cc2)c1	x	3	-8	x	x	1
COc1ccc2c3c([nH]c2c1)[C@@H](CO)N(C(C)=O)CC31CN(C(=O)Nc2ccccc2F)C1	x	-1	-17	x	x	x
Cc1ccc2[nH]c(-c3cccc(F)c3)cc(=O)c2c1	40	57*	-38	-33	-1	9
O=C(CSc1nc2ccccc2c(=O)n1-c1ccccc1)N1CCc2ccccc2C1	4	x	10	83	-7	x
O=C(CCl)N1c2ccccc2CCc2ccccc21	22	84*	14	-23	-14	17
C[C@@H]1CN([C@H](C)CO)C(=O)c2cccc(NS(=O)(=O)c3ccc(F)cc3)c2O[C@H]1CN(C)Cc1ccc(-c2ccccc2)cc1	x	14	3	x	x	-40
Cc1cccc(-c2noc(-c3ccc4c(c3)OCO4)n2)c1	-11	32	66*	-5	-18	-46
CO[C@H](CN(C)C(=O)c1cnccn1)[C@H](C)CN([C@H](C)CO)S(=O)(=O)c1ccc(F)cc1	x	2	3	x	x	x
CC(=O)OCCCNc1cc(Sc2nc3ccccc3s2)c2nonc2c1[N+](=O)[O-]	2	x	x	101*	2	x
Cc1ccc(-n2c(=O)c3ccc(C(=O)NCc4ccco4)cc3n(Cc3ccccc3C#N)c2=O)cc1	3	6	-2	9	-13	76*
